HepG2 viability – qHTS for Inhibitors of TGF-b: Cytotox Counterscreen; HepG2 CAGA-GFP viability, ATP luminescence, 18 h; Potency, µM (titrated, usually from 46.1 µM), without a hit: at the top dose activity change, negative = cytotoxicity, usual class: cytotoxic; hit rate 0.76% among 410,000
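CellTiter-Glo luminescence gave cytotoxicity after 18 hours at 37 degrees C. The cells were HepG2 CAGA-GFP in 1% FBS DMEM, stimulated with 500 pg/mL TGF-beta after compound addition. %Activity was normalised to no-cell wells (complete cell-killing) and DMSO (no toxicity), and curves were fitted and classified.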
HT1080 IDH1KD tx – qHTS for induction of synthetic lethality in tumor cells producing 2HG: qHTS for the HT-1080-IDH1KD cell line; Potency, µM (highest dose often 46.1 µM), for the others: at the top dose activity, negative = toxicity, most hits filed as cytotoxic; hit rate 2% among 360,000; HT-1080 IDH1 knockdown viability, ATP luminescence, 48 h; AID 686971, 2013;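 also: 0% = DMSO wells and -100% = cell-free medium wells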
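CellTiter-Glo luminescence after 48 h compound exposure at 37 degrees C of IDH1-knockdown HT-1080 cells in 5% FBS RPMI. %Activity scaled between DMSO wells and cell-free media wells, with curves fitted and assigned curve classes.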
HT1080-NT tox – qHTS for induction of synthetic lethality in tumor cells producing 2HG: qHTS for the HT-1080-NT fibrosarcoma cell line | HT-1080-NT fibrosarcoma viability, CellTiter-Glo ATP luminescence, 48 h | Potency, µM (doses to about 46.1 µM), inactives show at the top dose activity, negative = less viability, most hits filed as cytotoxic | hit rate 1.6% among 360,000 | AID 686970, 2013;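 also: NT is the 2HG producing partner of a matched IDH1 knockdown line; 0% = DMSO-treated cells and -100% = media-only wells without cells; nearly all actives have a fitted effect of over 55% in size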
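Viability by CellTiter-Glo luminescence after 48 h compound exposure at 37C of HT-1080-NT cells (750/well, RPMI, 5% FBS). % activity scaled between DMSO wells and medium-only wells, then curve-fitted and categorized by curve class.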
TGFb inhibitor – qHTS for Inhibitors of TGF-b | HepG2 CAGA-GFP TGF-b/SMAD3 reporter, GFP fluorescence, 18 h; TGF-beta stimulated, 500 pg/mL final | Potency, µM (top dose mostly 46.1 µM), inactives show top-dose activity, negative = inhibition, actives largely listed as inhibitors | hit rate 1.2% among 410,000; also: % is scaled to controls: 0 for no effect and ±100 for the full control effect; nearly all actives have a fitted effect of over 65% in size
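HEPG2 CAGA-GFP cells (1000/well, DMEM with 1% FBS) were pre-incubated 2 h at 37 degrees C, given compound by pin tool, then stimulated with TGF-beta at 500 pg/mL final for 18 h before per-cell GFP fluorescence imaging.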
ATXN2 expr inh – Primary qHTS for Inhibitors of ATXN expression. HEK-293 ATXN2-luciferase reporter, luminescence, 24 h. Potency, µM (top dose mostly 57 µM), for the others: at the highest dose activity change, negative = inhibition, hits mostly inhibitors. hit rate 0.72% among 360,000; also: % is scaled to controls: 0 for no effect and ±100 for the full control effect; nearly all actives have a fitted effect of over 55% in size
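ATXN2-luciferase reporter cells (luciferase flanked by upstream and downstream ATXN2 gene portions) were treated 24 h at 37 °C with compounds at up to 57 uM. SteadyGlo luminescence gave expression; GF-AFC fluorescence gave viability.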
ATXN viability – Viability Counterscreen for Primary qHTS for Inhibitors of ATXN expression. S2 cells (HEK-293 line with an ATXN2-luciferase reporter) viability, CellTiter-Fluor protease fluorescence, 24 h. hit rate 0.49% among 400,000. Potency, µM (titrated, usually from 56.7 µM), hits mostly cytotoxic; also: nearly all actives have a fitted effect of over 40% in size
The depositor's hits bear a star; i = inactive; u = inconclusive; x = no result shown. Sampled rows, rich in hits. Any-hit rate of the full collection: about 3.9%. Calls follow the shape of the dose curve; as a rule, active = well fitted curve in the direction sought with a large enough effect; inconclusive = small, poorly fitted or top-dose-only effect, or another doubt; inactive = no such curve, though single readings can be large; an effect the other way counts as inactive or inconclusive. Potency is read from the fitted curve at half-maximal effect.

SMILES	HepG2 viability	HT1080 IDH1KD tx	HT1080-NT tox	TGFb inhibitor	ATXN2 expr inh	ATXN viability
Cc1ccc(C(=O)Nc2nnc(SCc3cc(=O)c4c(C)ccc(C)c4[nH]3)s2)cc1	-11.1%	x	x	u	-2.7%	i
Cc1c(Cn2cnc3c(cnn3C(C)(C)C)c2=O)cccc1C(F)(F)F	-7.3%	x	x	-27.4%	x	x
CC(C)c1ccc(N2C(=O)CC(Sc3ncn[nH]3)C2=O)cc1 (stereo unspecified)	-21.5%	8.1%	6.6%	u	-12.7%	i
Cc1sc(NC(=S)NC(=O)CCc2ccccc2)c(C(N)=O)c1C	13.0%	u	0.164µM*	u	-6.7%	u
O=C(Nc1nc(NC(=O)c2ccco2)n(-c2ccccc2)n1)c1ccccc1	-40.9%	2.51µM*	10µM*	u	u	i
FC(F)(F)c1cccc(Sc2nc(-c3ccccc3)nnc2C(F)(F)F)c1	-0.4%	u	u	-36.9%	u	28.2µM*
CN(C)CCCN(C(=O)/C=C/c1cccs1)c1nc2ccc(F)cc2s1	15.8µM*	u	9.2µM*	17.0%	u	x
O=C(Nc1c2c(nn1-c1ccc(Cl)cc1)CS(=O)(=O)C2)c1ccc(Br)cc1	-15.3%	x	x	u	0.0%	i
CCCN(CCC)CCCNC(=O)c1cnn(-c2ccc(F)cc2)c1-n1cccc1	-19.8%	x	x	-5.1%	-17.7%	i
O=C1C=Cc2cccc3ccc(O)c1c23	-4.7%	u	u	-2.3%	7.08µM*	i
COc1ccc(/C=N/NC(=S)Nc2cc(C(F)(F)F)ccc2Cl)cc1	0.631µM*	-19.7%	-10.7%	8.9%	-26.1%	i
Cc1cccc(-n2c(C)nc3cc(C(=O)NC4CCCCCC4)ccc32)c1	-24.2%	x	x	11.6%	11.6%	i
CN1CCC(CNc2ccc3ncc(-c4cccc(OC(F)(F)F)c4)n3n2)CC1	x	x	x	x	24.3µM*	x
CCOC(=O)C1CCCCN1C(=O)c1cnn(-c2nccc(-c3cc(C)sc3C)n2)c1C1CC1 (stereo unspecified)	x	x	x	x	x	i
CCCCOc1c(C(=O)c2c(F)cc(C)cc2F)cnc2n[nH]cc12	x	x	x	x	9.68µM*	x
CCCCCCCCOC(=O)c1c(CSC(=N)N)n(C)c2cc(Br)c(OC(C)=O)cc12	11.2µM*	u	u	u	x	31.6µM*
c1ccc2c(Nc3ccc4c(c3)OCCO4)c3c(nc2c1)CCCC3	-30.5%	u	16.4µM*	u	x	i
O=Cc1cc2ccccc2nc1SCc1ccc(Cl)c(Cl)c1	-0.8%	5.8µM*	4.11µM*	1.6%	-5.2%	i
COc1ccc(C(CC(=O)NCc2ccccc2)N2Cc3ccccc3C2=O)cc1 (stereo unspecified)	-15.3%	x	x	-8.0%	x	x
CC12CCC(c3c(C(=O)Nc4nccs4)nn(-c4ccccc4)c31)C2(C)C (stereo unspecified)	-43.1%	14.1µM*	u	8.7%	0.0%	i
CC[n+]1ccnc2ccccc21	3.55µM*	x	x	3.16µM*	x	x
COC(=O)C1=CN(c2ccc(C(C)(C)C)cc2)C(N)=C(C#N)C1c1ccccc1F (stereo unspecified)	x	-23.7%	-24.3%	x	x	x
COc1ccc(C=CC(=O)c2ccc(OC)c(OC)c2O)cc1OC	-16.3%	25.9µM*	u	-7.5%	1.7%	i

Assay outcomes as filed in PubChem BioAssay.
